Screening results: PubChem, National Center for Advancing Translational Sciences (NCATS)
Rab9 prom act: Rab9 promoter activation. Huh7 Rab9 promoter-luciferase reporter, luminescence, 24 h. Potency, µM (series often up to 9.22 µM), hits mostly activators. 320,000 compounds, 2.8% hits. AID 485297; further: nearly all actives have a fitted effect of over 60% in size
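Steps: seed 1500 Huh7 Rab9-luc cells per well, rest 2 h at 37 °C; add compound in DMSO; incubate 24 h; add luciferase reagent, 10 min ambient; read luminescence.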
ELG1 genotox: inducers of genotoxicity in HEK293T ELG1-luciferase cells; HEK293T ELG1-luciferase reporter, luminescence, 16 h; Potency, µM (highest dose often 46 µM), hits mostly activators; 330,000 compounds, 1.3% hits; further: nearly all actives have a fitted effect of over 60% in size
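Quantitative HTS format in 1536-well plates. HEK293T ELG1-luciferase reporter cells receive test compound and are incubated 16 hr at 37 °C, 5% CO2; ONE-Glo added, 30 min room temperature, then luminescence read.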
FLuc counter: firefly luciferase modulation, counter-screen for miR-21 project; P08659; purified FLuc, Km substrates, luminescence inhibition; Potency, µM (titrated, usually from 57.5 µM), actives largely listed as inhibitors; 360,000 compounds, 6.9% hits; AID 588342; further: nearly all actives have a fitted effect of over 55% in size
Target sequence (P08659 whole entry, looked up): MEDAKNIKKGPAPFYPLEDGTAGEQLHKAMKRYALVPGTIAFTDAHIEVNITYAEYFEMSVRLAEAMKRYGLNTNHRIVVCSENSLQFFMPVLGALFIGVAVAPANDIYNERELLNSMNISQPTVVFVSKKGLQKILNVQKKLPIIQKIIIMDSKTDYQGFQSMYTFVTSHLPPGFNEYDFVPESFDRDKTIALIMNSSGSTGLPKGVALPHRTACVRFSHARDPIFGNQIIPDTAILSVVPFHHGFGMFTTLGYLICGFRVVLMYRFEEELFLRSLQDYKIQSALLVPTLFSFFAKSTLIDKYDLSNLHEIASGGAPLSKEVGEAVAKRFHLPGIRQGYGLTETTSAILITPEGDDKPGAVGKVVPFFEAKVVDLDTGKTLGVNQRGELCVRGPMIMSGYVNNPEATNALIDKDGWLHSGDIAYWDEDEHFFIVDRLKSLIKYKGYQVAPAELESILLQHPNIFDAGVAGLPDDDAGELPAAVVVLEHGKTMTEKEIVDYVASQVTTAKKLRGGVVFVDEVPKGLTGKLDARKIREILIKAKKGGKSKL
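Purified P. pyralis luciferase (10nM final) with 10uM D-luciferin and 10uM ATP (Km levels) in 50mM Tris acetate pH 7.5, 10mM Mg acetate, 0.01% Tween-20, 0.05% BSA; qHTS 6-point titration, ~60 µM downward; luminescence read.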
NPC1 prom act: activators of NPC1 promoter; Huh7 NPC1 promoter luciferase reporter, 24 h; Potency, µM (top dose mostly 9.22 µM), most hits filed as activators; 320,000 compounds, 2.4% hits; AID 485313; further: nearly all actives have a fitted effect of over 60% in size
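NPC1 promoter–luciferase Huh7 cells; 24 h compound; luminescence.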
SMN2 splice enh: SMN2 splice variant enhancement; 210,000 compounds, 2.8% hits; AID 1458; HEK293 SMN2-luciferase splicing reporter, luminescence, 30-36 h; Potency, µM (series often up to 46.1 µM), hits mostly activators; further: nearly all actives have a fitted effect of over 55% in size
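HEK293 cells carry an SMN2 minigene-luciferase reporter in which exon 7 inclusion puts luciferase in frame. Cells were seeded at 2000 cells/well, attached for 10-12 hours, then exposed to compounds for 30-36 hours at 37C before ONE-Glo luminescence.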
ELG1 DNA repair: inhibitors of ELG1-dependent DNA repair in HEK293T cells | Potency, µM (doses to about 46.1 µM), most hits filed as inhibitors | HEK293T ELG1-luciferase reporter, luminescence, 16 h; DNA damage induced by 5-fluorouridine | 330,000 compounds, 2.3% hits; further: nearly all actives have a fitted effect of over 55% in size
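HEK293T cells expressing luciferase-tagged ELG1 (2,000/well) received 5-Fluorouridine plus compound or DMSO for 16 hr at 37 °C. Luciferase was read by ONE-Glo luminescence after 30 min at room temperature.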
Each line names hits and unclear results; the compound was inactive in the other large screens. The list is not random: actives were taken first. Their share in the collection is about 9.2%. The call rests on the fitted dose curve; in most records, active means well fitted curve in the direction sought with a large enough effect; inconclusive means small, poorly fitted or top-dose-only effect, or another doubt; inactive means no such curve, though single readings can be large; an effect the other way counts as inactive or inconclusive.

COc1ccccc1C(=O)NC(C)c1nc2ccccc2[nH]1 (stereo not given)	none
COc1cccc(NC(=O)COc2ccc(C)cc2)c1	ELG1 genotox inconclusive, FLuc counter 12µM, ELG1 DNA repair inconclusive
COc1ccccc1C(=O)Nc1nc2ccccc2[nH]1	ELG1 genotox inconclusive, FLuc counter 0.019µM, NPC1 prom act inconclusive, ELG1 DNA repair inconclusive (no result: SMN2 splice enh)
CC(C)C(=O)N=C1SC2CS(=O)(=O)CC2N1Cc1ccccc1 (stereo not given)	none
Cc1ccc(CNC(=O)Cc2c(C(=O)O)c(C)cn2C)cc1	none (no result: Rab9 prom act, ELG1 genotox, NPC1 prom act, SMN2 splice enh, ELG1 DNA repair)
CCCCCCCCCCCCCCCC(N)=O	none (no result: Rab9 prom act, ELG1 genotox, FLuc counter, NPC1 prom act, ELG1 DNA repair)
O=C1CC(c2ccc(Cl)cc2)Sc2nc(-c3ccc(F)cc3)nn21 (stereo not given)	FLuc counter inconclusive (no result: Rab9 prom act, ELG1 genotox, NPC1 prom act, ELG1 DNA repair)
O=C(O)c1cccc(-c2nnn(Cc3ccccc3)n2)c1	Rab9 prom act 0.71µM, FLuc counter 11µM, NPC1 prom act 1.4µM, SMN2 splice enh 2.5µM, ELG1 DNA repair inconclusive
O=C(NO)c1ccccc1	none (no result: Rab9 prom act, ELG1 genotox, FLuc counter, NPC1 prom act, ELG1 DNA repair)
CS(=O)(=O)N1CCc2cc(C(=O)NCCc3ccccc3)ccc21	FLuc counter inconclusive, SMN2 splice enh 13µM (no result: Rab9 prom act, ELG1 genotox, NPC1 prom act, ELG1 DNA repair)
Cc1ccc(C(=O)Nc2c(-c3ccccc3)nc3ccccn23)cc1	none (no result: Rab9 prom act, ELG1 genotox, NPC1 prom act, ELG1 DNA repair)
CN1C2CCC1CC(NC(=O)CSCc1ccc(Cl)cc1Cl)C2 (stereo not given)	ELG1 DNA repair inconclusive (no result: SMN2 splice enh)
Cc1ccccc1C(=O)Nc1cccc(-c2ccc3nncn3n2)c1	ELG1 DNA repair inconclusive
COCCCNC(=O)c1c(N)n(/N=C/c2ccccn2)c2nc3ccccc3nc12	ELG1 DNA repair 4.6µM
Cc1cccc(/C=N/NC(=O)Cc2ccc(Cl)cc2)c1O	ELG1 genotox inconclusive, ELG1 DNA repair inconclusive (no result: SMN2 splice enh)
CCn1c(C(=O)N2CCC(C(=O)NCCc3ccc(OC)cc3OC)CC2)cc2sccc21	none (no result: Rab9 prom act, ELG1 genotox, NPC1 prom act, ELG1 DNA repair)
CN=c1scc(-c2cccs2)n1/N=C/c1ccc(O)c(O)c1O	Rab9 prom act 0.79µM, ELG1 genotox inconclusive, FLuc counter 1.7µM, NPC1 prom act inconclusive, SMN2 splice enh 13µM, ELG1 DNA repair inconclusive
COc1ccc(NC(=O)CN(C)C(=O)c2ccc3ccccc3n2)cc1	none (no result: Rab9 prom act, FLuc counter, NPC1 prom act, SMN2 splice enh)
Cc1ccc(NS(=O)(=O)c2cccc(C(=O)N/N=C/c3ccc4c(c3)OCCO4)c2)c(C)c1	FLuc counter 11µM, ELG1 DNA repair inconclusive
O=C(C1CCCCC1)N1CCN(c2ccnc3cc(Cl)ccc23)CC1	ELG1 DNA repair 12µM (no result: SMN2 splice enh)
O=C(OCC(=O)N1CCc2ccccc2C1)c1cccnc1Cl	Rab9 prom act inconclusive, ELG1 genotox inconclusive, FLuc counter 15.1µM, ELG1 DNA repair inconclusive
CC(C)Oc1ccc(C(=O)NC2CCS(=O)(=O)C2)cc1 (stereo not given)	ELG1 DNA repair inconclusive
COc1ccc(CNc2ncnc3c2cnn3-c2ccc(Cl)cc2)cc1	none (no result: Rab9 prom act, ELG1 genotox, NPC1 prom act, SMN2 splice enh, ELG1 DNA repair)
NS(=O)(=O)c1ccc(NC2=CC(=O)C(=O)c3ccccc32)cc1	ELG1 DNA repair 10.3µM (no result: SMN2 splice enh)
Cc1cc(NC(=O)CSc2nc3c(cc2C#N)CCC3)no1	Rab9 prom act 0.501µM, ELG1 genotox 4.11µM, FLuc counter inconclusive, NPC1 prom act 0.501µM, ELG1 DNA repair inconclusive (no result: SMN2 splice enh)
O=C(NCCN1CCOCC1)C1CCCN(S(=O)(=O)c2ccc(F)cc2)C1 (stereo not given)	none (no result: SMN2 splice enh)
O=C(COc1ccc(F)cc1)Nc1ccc(Cl)c(-c2nc3ccccc3[nH]2)c1	none (no result: Rab9 prom act, ELG1 genotox, NPC1 prom act, SMN2 splice enh, ELG1 DNA repair)
Cc1ccc(OCC(=O)OC2=C(C(=O)c3ccccc3)N(C)S(=O)(=O)c3ccccc32)cc1	none (no result: Rab9 prom act, ELG1 genotox, NPC1 prom act, ELG1 DNA repair)
CC(C)(C)Cc1nnc(NC(=O)c2ccc3c(c2)OCO3)s1	Rab9 prom act 2.24µM, ELG1 genotox inconclusive, FLuc counter inconclusive, NPC1 prom act 2.24µM, ELG1 DNA repair inconclusive (no result: SMN2 splice enh)
CCN1CCN(c2ccc(NC(=O)c3ccccc3F)cc2Cl)CC1	Rab9 prom act inconclusive, ELG1 genotox inconclusive, FLuc counter inconclusive, NPC1 prom act inconclusive, SMN2 splice enh 10µM, ELG1 DNA repair inconclusive
COc1ccc(/C(O)=C/c2nc3ccc(C(=O)NCCc4cccc(C)c4)cc3[nH]c2=O)cc1OC	ELG1 DNA repair 3.3µM
Cc1ccc(-n2cc(S(=O)(=O)c3ccc(C)cc3)[nH]c2=O)cc1	FLuc counter inconclusive
COc1nc(Nc2ccc(C(C)C)cc2)nc(OC)n1	FLuc counter inconclusive, SMN2 splice enh inconclusive, ELG1 DNA repair inconclusive
CN(C)c1ccc(-c2nc(N3CCNCC3)c3ccccc3n2)cc1	SMN2 splice enh 11.2µM (no result: Rab9 prom act, ELG1 genotox, FLuc counter, NPC1 prom act, ELG1 DNA repair)
COc1ccccc1N1CCN(c2ccnc3cc(Cl)ccc23)CC1	ELG1 DNA repair inconclusive (no result: SMN2 splice enh)
COc1cccc(/C=N/NC(=O)c2ccccc2NC(=O)c2ccco2)c1OC	FLuc counter 11µM (no result: SMN2 splice enh)
Cc1cccc(/C(N)=N/OC(=O)c2ccoc2C)c1	Rab9 prom act 1.26µM, ELG1 genotox inconclusive, FLuc counter 3.79µM, NPC1 prom act 1.12µM, ELG1 DNA repair inconclusive (no result: SMN2 splice enh)
CN(Cc1ccccc1)c1ccc(C(=O)O)cc1[N+](=O)[O-]	FLuc counter inconclusive
O=C(Nc1ccccc1)Nc1cccc(Cl)c1	Rab9 prom act 3.5µM, ELG1 genotox inconclusive, FLuc counter 9.5µM, NPC1 prom act inconclusive, ELG1 DNA repair inconclusive
c1nc2ccc(Cc3ccc4nc[nH]c4c3)cc2[nH]1	none (no result: SMN2 splice enh)
CCOc1ccccc1C(=O)N[C@H](C(=O)OCc1cc([N+](=O)[O-])cc2c1OCOC2)C(C)C	ELG1 DNA repair 21µM
CCN(CC)c1ccc(/C=C2\C(=N)N3N=C(CC(=O)N4CCOCC4)SC3=NC2=O)cc1	FLuc counter 26.9µM, ELG1 DNA repair inconclusive (no result: SMN2 splice enh)
